According to PubChem BioAssay (NCI):
Compounds without any hit were thinned out: in the full panel of roughly 79,000, 15% have a hit. Activity calls are given as the source filed them. Rule as the data show it: active = growth inhibition above about 70%; inactive = the rest.

Legend:
[1] = NCI Yeast Anticancer Drug Screen. Data for the rad52 strain (AID 147);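 also: 0% = growth of vehicle-treated control cultures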; conditions: S. cerevisiae rad52 mutant growth inhibition, stronger effect = higher value
Summary of the method: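 The repair-mutant yeast strain was incubated with compounds, then growth was read and inhibition derived relative to vehicle.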

[2] = NCI Yeast Anticancer Drug Screen. Data for the wt1 strain (AID 149);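 also: 0% = growth of vehicle-treated wt1 cultures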; conditions: S. cerevisiae wt1 strain (SPY 50644) growth inhibition, stronger effect = higher value
Summary of the method: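 Using yeast strain wt1, compound-induced growth inhibition was determined against vehicle-treated cultures.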

[3] = NCI Yeast Anticancer Drug Screen. Data for the rad50EPP+ strain (AID 151);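 also: 0% = growth of vehicle-treated control cultures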; conditions: S. cerevisiae rad50 mutant strain, stronger effect = higher value
Summary of the method: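 Vehicle-normalised growth inhibition; rad50EPP+ yeast strain, altered in DNA damage repair, compound-treated.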

[4] = NCI Yeast Anticancer Drug Screen. Data for the mgt1 strain (AID 153); conditions: S. cerevisiae mgt1 mutant growth inhibition, stronger effect = higher value
Summary of the method: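 Vehicle-normalized growth inhibition is determined in mgt1 yeast, a strain selected for a defined alteration in DNA repair or cell cycle control.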

[5] = NCI Yeast Anticancer Drug Screen. Data for the rad50 strain (AID 155);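 also: 0% = growth of vehicle-only cultures of the same strain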; conditions: S. cerevisiae rad50 strain growth inhibition, stronger effect = higher value
Summary of the method: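 Relative growth inhibition (compound vs vehicle) was measured in yeast with a defined repair-gene alteration.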

[6] = NCI Yeast Anticancer Drug Screen. Data for the mec2-1 strain (AID 157); conditions: S. cerevisiae mec2-1 strain, stronger effect = higher value
Summary of the method: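 Mutant yeast (mec2-1) grown with compound; growth inhibition relative to vehicle control reported.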

[7] = NCI Yeast Anticancer Drug Screen. Data for the rad14 strain (AID 159);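 also: 0% = growth of vehicle-treated control cultures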; conditions: S. cerevisiae rad14 strain growth inhibition, stronger effect = higher value
Summary of the method: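 Screen for anticancer potential: a yeast strain altered in DNA damage repair is grown with compound, and reduced growth is quantified against vehicle controls.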

[8] = NCI Yeast Anticancer Drug Screen. Data for the sgs1 mgt1 strain (AID 161);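 also: 0% = growth of cultures given vehicle only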; conditions: S. cerevisiae sgs1 mgt1 strain, stronger effect = higher value
Summary of the method: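 Percent growth inhibition was derived by comparing compound-exposed mutant yeast with vehicle-exposed cultures. The strain carries alterations in DNA damage repair.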

[9] = NCI Yeast Anticancer Drug Screen. Data for the CLN2oe strain (AID 163);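 also: 0% = growth of vehicle-only control cultures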; conditions: S. cerevisiae CLN2oe strain, stronger effect = higher value
Summary of the method: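 Compounds are applied to yeast harbouring a defined cell-cycle control change; reduced growth compared with vehicle-treated controls gives the value.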

[10] = NCI Yeast Anticancer Drug Screen. Data for the cln2 rad14 strain (AID 165);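 also: 0% = growth equal to vehicle treated cultures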; conditions: S. cerevisiae cln2 rad14 strain, stronger effect = higher value
Summary of the method: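 Readout is yeast growth inhibition versus vehicle-treated controls, using a strain with cln2 and rad14 alterations exposed to compound.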

[11] = NCI Yeast Anticancer Drug Screen. Data for the bub3 strain (AID 167); conditions: S. cerevisiae bub3 mutant strain, stronger effect = higher value
Summary of the method: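 Screening used yeast with an engineered genetic alteration affecting cell cycle control. Compound-exposed cultures were compared with vehicle cultures, and reduced growth was taken as inhibition.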

[12] = NCI Yeast Anticancer Drug Screen. Data for the wt2 strain (AID 169);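 also: 0% = growth of vehicle-treated yeast cultures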; conditions: S. cerevisiae wt2 strain growth inhibition, stronger effect = higher value
Summary of the method: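 Against vehicle-treated controls, the growth of yeast exposed to each compound was compared, and the inhibition was recorded.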

[13] = NCI Yeast Anticancer Drug Screen. Data for the mlh1 strain (AID 171);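 also: 0% = growth of vehicle-treated control cultures of the same strain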; conditions: S. cerevisiae mlh1 strain growth inhibition, stronger effect = higher value
Summary of the method: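 Measured: yeast growth. Reference: vehicle-treated controls. Organism: strain with a defined alteration affecting DNA damage repair or cell cycle control, treated with compound.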

[14] = NCI Yeast Anticancer Drug Screen. Data for the sgs1 strain (AID 173);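 also: 0% = growth of vehicle-only control cultures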; conditions: S. cerevisiae sgs1 mutant, stronger effect = higher value
Summary of the method: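 Each compound was added to cultures of the altered yeast strain. Growth was recorded, and inhibition was derived by comparison with vehicle controls.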

[15] = NCI Yeast Anticancer Drug Screen. Data for the mlh1 rad18 strain (AID 175); conditions: S. cerevisiae mlh1 rad18 strain growth inhibition, stronger effect = higher value
Summary of the method: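 Genetically defined yeast (DNA repair-deficient) exposed to compounds; growth inhibition determined relative to vehicle.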

[16] = NCI Yeast Anticancer Drug Screen. Data for the rad18 strain (AID 177); conditions: S. cerevisiae rad18 mutant growth inhibition, stronger effect = higher value
Summary of the method: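 Vehicle-treated cultures served as the baseline for scoring compound-induced growth inhibition in DNA-repair-mutant yeast.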

[17] = at 5.0 µM (retest, dose inferred, filed as 0.5)
[18] = at 50.0 µM (retest, dose inferred, filed as 5.0)

Measured: growth inhibition

O=C(c1ccc(Cl)cc1Cl)C(Cl)Cl
active: [1]; at 33.0 µM 74% | [1]; at 100.0 µM 98% | [2]; at 100.0 µM 98% | [3]; at 33.0 µM 94% | [3]; at 100.0 µM 96% | [4]; at 100.0 µM 99% | [5]; at 33.0 µM 79% | [5]; [18] 84% | [5]; at 50.0 µM 83.8% | [5]; at 100.0 µM 98% | [6]; at 33.0 µM 81% | [6]; [18] 82% | [6]; at 50.0 µM 85.5% | [6]; at 100.0 µM 98% | [7]; at 100.0 µM 98% | [8]; [18] 99% | [8]; at 50.0 µM 83.8% | [9]; at 100.0 µM 98% | [10]; [18] 98% | [11]; at 33.0 µM 80% | [11]; [18] 96% | [11]; at 50.0 µM 88.8% | [11]; at 100.0 µM 97% | [12]; at 33.0 µM 71% | [12]; at 100.0 µM 98% | [13]; at 33.0 µM 83% | [13]; at 100.0 µM 99% | [14]; at 33.0 µM 80% | [14]; at 100.0 µM 98% | [15]; [18] 75% | [15]; at 50.0 µM 88.5% | [16]; at 33.0 µM 76% | [16]; at 100.0 µM 98%
inactive: [1]; at 1.2 µM 4% | [1]; at 3.7 µM 0% | [1]; at 11.0 µM 14% | [2]; at 1.2 µM -1% | [2]; at 3.7 µM -6% | [2]; at 11.0 µM 3% | [2]; at 33.0 µM 56% | [3]; at 1.2 µM 40% | [3]; at 3.7 µM 53% | [3]; at 11.0 µM 65% | [4]; at 1.2 µM -21% | [4]; at 3.7 µM -34% | [4]; at 11.0 µM -13% | [4]; at 33.0 µM 68% | [5]; at 1.2 µM 11% | [5]; at 3.7 µM 11% | [5]; [17] 46% | [5]; at 11.0 µM 13% | [6]; at 1.2 µM -22% | [6]; at 3.7 µM -24% | [6]; [17] 40% | [6]; at 11.0 µM -9% | [7]; at 1.2 µM -17% | [7]; at 3.7 µM -25% | [7]; at 11.0 µM -15% | [7]; at 33.0 µM 53% | [8]; [17] 13% | [9]; at 1.2 µM -11% | [9]; at 3.7 µM -8% | [9]; at 11.0 µM -13% | [9]; at 33.0 µM 18% | [10]; [17] 68% | [10]; at 50.0 µM 53.6% | [11]; at 1.2 µM -20% | [11]; at 3.7 µM -11% | [11]; [17] -4% | [11]; at 11.0 µM 3% | [12]; at 1.2 µM -8% | [12]; at 3.7 µM -7% | [12]; at 11.0 µM 16% | [13]; at 1.2 µM -10% | [13]; at 3.7 µM 3% | [13]; at 11.0 µM 20% | [14]; at 1.2 µM -14% | [14]; at 3.7 µM -14% | [14]; at 11.0 µM 14% | [15]; [17] 34% | [16]; at 1.2 µM -30% | [16]; at 3.7 µM -34% | [16]; at 11.0 µM -1%

O=C(/C=C\c1ccc(Cl)cc1Cl)c1cccs1
active: [8]; [18] 71% | [11]; [18] 85% | [15]; [18] 88% | [16]; at 33.0 µM 73% | [16]; at 100.0 µM 84%
inactive: [1]; at 1.2 µM -2% | [1]; at 3.7 µM -3% | [1]; at 11.0 µM 3% | [1]; at 33.0 µM 10% | [1]; at 100.0 µM 16% | [2]; at 1.2 µM -2% | [2]; at 3.7 µM 0% | [2]; at 11.0 µM -5% | [2]; at 33.0 µM -6% | [2]; at 100.0 µM -7% | [3]; at 1.2 µM 9% | [3]; at 3.7 µM 23% | [3]; at 11.0 µM 47% | [3]; at 33.0 µM 55% | [3]; at 100.0 µM 58% | [4]; at 1.2 µM -4% | [4]; at 3.7 µM -6% | [4]; at 11.0 µM -4% | [4]; at 33.0 µM 2% | [4]; at 100.0 µM 5% | [5]; at 1.2 µM -1% | [5]; at 3.7 µM -2% | [5]; [17] 0% | [5]; at 11.0 µM 0% | [5]; at 33.0 µM 0% | [5]; [18] 61% | [5]; at 50.0 µM -9.15% | [5]; at 100.0 µM 5% | [6]; at 1.2 µM -6% | [6]; at 3.7 µM -2% | [6]; [17] -10% | [6]; at 11.0 µM 1% | [6]; at 33.0 µM 10% | [6]; [18] 18% | [6]; at 50.0 µM -6.25% | [6]; at 100.0 µM 10% | [7]; at 1.2 µM -2% | [7]; at 3.7 µM 1% | [7]; at 11.0 µM 5% | [7]; at 33.0 µM 9% | [7]; at 100.0 µM 7% | [8]; [17] 0% | [8]; at 50.0 µM 10.2% | [9]; at 1.2 µM -9% | [9]; at 3.7 µM -21% | [9]; at 11.0 µM -17% | [9]; at 33.0 µM -14% | [9]; at 100.0 µM -18% | [10]; [17] 9% | [10]; [18] 27% | [10]; at 50.0 µM -29.9% | [11]; at 1.2 µM 10% | [11]; at 3.7 µM 22% | [11]; [17] 30% | [11]; at 11.0 µM 38% | [11]; at 33.0 µM 47% | [11]; at 50.0 µM 54.9% | [11]; at 100.0 µM 48% | [12]; at 1.2 µM -5% | [12]; at 3.7 µM -1% | [12]; at 11.0 µM -3% | [12]; at 33.0 µM 4% | [12]; at 100.0 µM 7% | [13]; at 1.2 µM -4% | [13]; at 3.7 µM 0% | [13]; at 11.0 µM 1% | [13]; at 33.0 µM 7% | [13]; at 100.0 µM 12% | [14]; at 1.2 µM 0% | [14]; at 3.7 µM 1% | [14]; at 11.0 µM 12% | [14]; at 33.0 µM 33% | [14]; at 100.0 µM 45% | [15]; [17] 27% | [15]; at 50.0 µM 1.1% | [16]; at 1.2 µM 3% | [16]; at 3.7 µM 6% | [16]; at 11.0 µM 29%
